Results: PubChem BioAssay AID1782 (National Center for Advancing Translational Sciences (NCATS), 2009)
Results filed as inconclusive are left out. Activity calls are given as the source filed them. Calls follow the shape of the dose curve; as a rule, active = well fitted curve in the direction sought with a large enough effect; inconclusive = small, poorly fitted or top-dose-only effect, or another doubt; inactive = no such curve, though single readings can be large or run the other way.

Each molecule was assayed against Pyruvate kinase PKLR (Homo sapiens) (UniProt P30613) (assay: Confirmation Concentration-Response Assay for Activators of Human Reticulocyte Pyruvate Kinase). Conditions: purified hPK-R, Kinase-Glo ATP luminescence, 1 h; series mostly up to 57.5 µM.
From the text: Confirmatory assay NIH Chemical Genomics Center [NCGC] Wael M. Rabeh, Lyudmila Nedyalkova and Hee-Wan Park [Structural Genomics Consortium, 100 College St. Toronto, Ontario, Canada] NCGC Assay Overview: Human pyruvate kinase reticulocyte (hPK-R) enzyme was supplied as a highly purified (>95% pure) preparation from Structural Genomics Consortium in Toronto (Ontario, Canada) and assayed for its ability to generate ATP from ADP using phosphoenolpyruvate (PEP) as a substrate. ATP generation was detected in a coupled reaction by luciferase-mediated luminescence, an ATP-dependent process. Pyruvate kinase substrates, PEP and ADP, were present in the assay at Km and approximately 10-fold below Km respectively. The enzyme was assayed at an intermediate level of activity to screen for both inhibitors and activators.
NCGC Assay Protocol Summary for R-isoform Three uL of substrate mix (at r.t.) in assay buffer (50 mM Imidazole pH7.2, 50 mM KCl, 7 mM MgCl2, 0.01% Tween 20, 0.05% BSA) was dispensed into white solid bottom 1,536 well microtiter plates so that the final concentrations of substrates in the assay were 0.1 mM ADP and 0.5 mM PEP. 23 nL of compound were delivered by a pin tool and 1 uL of enzyme mix (final concentration of 0.1 nM) in assay buffer (4 degree Celsius) was added. Plates were incubated at room temperature for 1 hour. Two uL of detection mix (Kinase-Glo, Promega; at 4 degree Celsius protected from light) was added and luminescence read by a ViewLux (Perkin Elmer) at 1 second exposure/plate. Data were normalized to the uninhibited (row 31). Additionally, a no enzyme and 5-fold enzyme control was dispensed in row 32, split equally between the two conditions.

Pyruvate kinase PKLR (Homo sapiens), sequence (P30613 whole entry, looked up): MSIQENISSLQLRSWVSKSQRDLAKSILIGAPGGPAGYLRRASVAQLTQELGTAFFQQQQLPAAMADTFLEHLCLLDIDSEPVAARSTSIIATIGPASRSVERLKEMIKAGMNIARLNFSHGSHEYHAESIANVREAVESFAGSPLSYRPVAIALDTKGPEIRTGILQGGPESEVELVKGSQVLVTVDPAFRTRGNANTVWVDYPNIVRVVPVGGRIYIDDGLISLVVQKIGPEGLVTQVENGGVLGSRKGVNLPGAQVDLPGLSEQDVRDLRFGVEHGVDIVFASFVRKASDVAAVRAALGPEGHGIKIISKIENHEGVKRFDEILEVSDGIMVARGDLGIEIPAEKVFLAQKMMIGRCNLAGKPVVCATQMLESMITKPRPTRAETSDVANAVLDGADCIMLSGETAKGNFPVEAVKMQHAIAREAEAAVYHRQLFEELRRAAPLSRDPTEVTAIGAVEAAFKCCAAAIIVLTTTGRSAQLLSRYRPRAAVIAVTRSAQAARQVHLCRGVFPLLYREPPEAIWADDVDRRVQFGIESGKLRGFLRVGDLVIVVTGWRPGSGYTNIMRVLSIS

Potency, inactive:
Cc1cc2c(s1)c1cnn(Cc3ccc(F)cc3F)c(=O)c1n2C
Cc1cc2c(s1)c1cnn(Cc3c(F)cccc3Cl)c(=O)c1n2C
Cc1cc2c(s1)c1cnn(Cc3ccc(F)cc3)c(=O)c1n2C
Cc1cc2c(s1)c1cnn(-c3ccccc3)c(=O)c1n2C
Cn1c2cc(C=O)sc2c2cnn(Cc3ccccc3F)c(=O)c21
Cc1cc2c(s1)c1cnn(Cc3ccc(C(F)(F)F)cc3F)c(=O)c1n2C
CSc1cc2c(s1)c1cnn(Cc3ccccc3F)c(=O)c1n2C
Cn1c2cc(CO)sc2c2cnn(Cc3ccccc3F)c(=O)c21
CCc1cc2c(s1)c1cnn(Cc3ccccc3F)c(=O)c1n2C
Cc1cc2c(s1)c1cnn(Cc3ccc(-c4ccccc4)cc3)c(=O)c1n2C
COc1cc2c(s1)c1cnn(Cc3ccccc3F)c(=O)c1n2C
Cc1ccc(Cn2ncc3c4sc(C)cc4n(C)c3c2=O)c(C)c1
CCCc1cc(F)c(S(=O)(=O)N2CCN(S(=O)(=O)c3ccc4c(c3)OCCO4)CC2)cc1F
COc1ccc(S(=O)(=O)N2CCN(S(=O)(=O)c3c(F)cccc3F)CC2)cc1
COc1ccc(S(=O)(=O)N2CCN(S(=O)(=O)c3ccc(OC)cc3)CC2)cc1
N#Cc1ccc(S(=O)(=O)N2CCN(S(=O)(=O)c3ccc4c(c3)OCCO4)CC2)cc1
Cn1c2cc([N+](=O)[O-])sc2c2cnn(Cc3ccccc3F)c(=O)c21
Cn1c2cc(B(O)O)sc2c2cnn(Cc3ccccc3F)c(=O)c21
O=S(=O)(c1ccc2c(c1)OCO2)N1CCN(S(=O)(=O)c2c(F)cccc2F)CC1
Cc1cc2c(s1)c1cnn(Cc3ccccc3Cl)c(=O)c1n2C
O=S(=O)(c1c(F)cccc1F)N1CCN(S(=O)(=O)c2c(F)cccc2F)CC1
COc1ccc(Cn2ncc3c4sc(C)cc4n(C)c3c2=O)cc1F
COC(=O)c1cc2c(s1)c1cnn(Cc3ccccc3F)c(=O)c1n2C
O=S(=O)(c1ccc2c(c1)OCCCO2)N1CCN(S(=O)(=O)c2c(F)cccc2F)CC1
Cc1cc2c(s1)c1cnn(Cc3cccc(Cn4ncc5c6sc(C)cc6n(C)c5c4=O)c3F)c(=O)c1n2C
Cc1cc2c(s1)c1cnn(Cc3c(F)cccc3F)c(=O)c1n2C
Cn1c2ccsc2c2cnn(Cc3ccccc3F)c(=O)c21
Cc1cc2c(s1)c1cnn(Cc3ccccc3F)c(=O)c1n2C
O=S(=O)(c1cccc(C(F)(F)F)c1)N1CCN(S(=O)(=O)c2ccc3c(c2)OCCO3)CC1
Cc1cc2c(s1)c1cnn(Cc3cccc(F)c3)c(=O)c1n2C
O=C(c1ccc2c(c1)OCCO2)N1CCN(S(=O)(=O)c2c(F)cccc2F)CC1
Cc1cc2c(s1)c1cnn(Cc3ccc(Cl)cc3)c(=O)c1n2C
Cn1c2cc(S(C)=O)sc2c2cnn(Cc3ccccc3F)c(=O)c21 (stereo not given)
O=S(=O)(c1ccc(F)cc1)N1CCN(S(=O)(=O)c2ccc3c(c2)OCCO3)CC1
Cc1cc2[nH]c3c(=O)n(Cc4ccccc4F)ncc3c2s1
Cc1cc2c(s1)c1cnn(Cc3ccccc3)c(=O)c1n2C
O=C(c1c(F)cccc1F)N1CCN(S(=O)(=O)c2ccc3c(c2)OCCO3)CC1
O=S(=O)(c1ccc2c(c1)OCCO2)N1CCN(S(=O)(=O)c2cccc[n+]2[O-])CC1
Cc1cc2c(s1)c1cnn(Cc3cc(C(F)(F)F)cc(Cl)c3F)c(=O)c1n2C

Potency, active:
COc1ccc(S(=O)(=O)N2CCN(S(=O)(=O)c3ccc4c(c3)OCCO4)CC2)cc1 1410 nM
